CRE-bla Fsk = CRE-bla signaling modulation under forskolin stimulation | CHO CRE-bla reporter (cAMP response element driving beta-lactamase), forskolin EC10, beta-lactamase ratio | Potency, µM (series often up to 38.2 µM), actives largely listed as activators | actives 2.5% (n = 71,000) | AID 662; active means well fitted activation curve with a large enough effect in the signal ratio, with a control signal flat, not every such curve was filed as active; inconclusive means small, poorly fitted or top-dose-only effect, or effect the other way, or a change in a side signal; the % refers to the signal ratio
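The 460nm/530nm emission ratio after CCF4 loading defined %Activity, from which AC50 values were obtained. CRE-bla CHO cells received compound dilution series together with an EC10 level of NKH 477 for 3 hours at 37 degrees Celsius.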
HSD17B inhib = HSD17B dehydrogenase inhibition | Q99714 | recombinant HSD17B10, NADH fluorescence kinetic | Potency, µM (titrated, usually from 57.1 µM), actives largely listed as inhibitors | actives 7.6% (n = 75,000) | AID 893;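 further: the protocol describes HADH2 (HSD17B10) and not the HSD17B4 of the title; nearly all actives have a fitted effect of over 70% in size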
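20 nM HADH2, pH 9.0 Tris/Tween; cpd preinc 15 min RT; start w/ 1 mM NAD+ + 90 uM b-hydroxybutyryl-CoA; kinetic fluor ex360/em450 q30s x 4 min; delta last-first.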
A350 fluor = compounds fluorescent in Alexa 350 spectral region. max dye-equivalent concentration, M. actives 11% (n = 59,000). AID 590. Compound autofluorescence, 340/450 nm, Alexa 350 dye-equivalents; hits give high values; in the data active means max dye-equivalent concentration above about 10 nM; inconclusive means mostly about 1.1 nM to 9.6 nM
HADH2 inhib = blocks human hydroxyacyl-CoA dehydrogenase type II; Q99714; recombinant HADH2, NADH fluorescence, beta-hydroxybutyryl-CoA; Potency, µM (titrated, usually from 57.1 µM), most hits filed as inhibitors; actives 3.4% (n = 73,000); AID 886; further: nearly all actives have a fitted effect of over 60% in size
Target sequence (Q99714 whole entry, looked up, one chain of several): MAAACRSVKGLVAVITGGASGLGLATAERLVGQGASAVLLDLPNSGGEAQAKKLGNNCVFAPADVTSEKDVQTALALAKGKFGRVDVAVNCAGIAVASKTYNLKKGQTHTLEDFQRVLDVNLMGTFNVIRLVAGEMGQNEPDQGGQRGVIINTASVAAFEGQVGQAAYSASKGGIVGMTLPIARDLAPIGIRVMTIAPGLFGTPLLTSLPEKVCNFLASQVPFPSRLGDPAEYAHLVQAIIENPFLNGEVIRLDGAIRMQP
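20 nM HADH2 + cpd, 15 min RT; add 1 mM NAD+/90 uM beta-hydroxybutyryl-CoA; kinetic fluorescence 360/450 nm, 4 min. Tris-HCl pH 9.0, 0.01% Tween-20.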
AID923 = qHTS Assay for Allosteric/Competitive Inhibitors of Caspase-1: Spectroscopic Profiling in AFC Spectral Region; compound fluorescence, AFC spectral region (405/520 nm); Potency, µM (series often up to 57.5 µM), actives largely listed as activators; actives 1.1% (n = 75,000); AID 923, 2007
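Compound autofluorescence profiled at 405 nm ex/520 nm em during kinetic caspase 1 run (50 nM enzyme, 5 uM Ac-WEHD-AFC, HEPES pH 7.5, 10 mM DTT). Titration up to 57 uM; baseline from regression intercept, normalized to AFC standard curve.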
4MU fluor = compounds fluorescent in 4-MU spectral region; compound autofluorescence, 340/450 nm, 4-MU equivalents; hits give high values; actives 11% (n = 59,000); max dye-equivalent concentration, M; in the data active means max dye-equivalent concentration above about 10 nM; inconclusive means mostly about 1.1 nM to 9.6 nM
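Intrinsic fluorescence at 340/450 nm (ex/em) was read after 15 min at room temperature in pH 8.0, 100 mM Tris. Each compound concentration expressed as 4-MU-equivalent concentration from a six-point 4-MU standard series on each plate.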
A number is an active result; - = inactive; ? = inconclusive; . = no result shown; [ ] = remark or other dose. Most compounds without a hit are left out; they make up all but 14% or so of the library. Unless noted, the call rests on the fitted dose curve; in most records, active means well fitted curve in the direction sought with a large enough effect; inconclusive means small, poorly fitted or top-dose-only effect, or another doubt; inactive means no such curve, though single readings can be large; an effect the other way counts as inactive or inconclusive.

SMILES	CRE-bla Fsk	HSD17B inhib	A350 fluor	HADH2 inhib	AID923	4MU fluor
C[C@H](CCC(=O)O)[C@H]1CC[C@@H]2[C@@H]3CC[C@H]4C[C@@H](O)CC[C@@]4(C)[C@@H]3C[C@H](O)[C@@]21C	-[7.6 µM]	-[11.4 µM]	-	-[11.4 µM]	-[11.5 µM]	-
Cn1c(=O)[nH]c(=O)c2c1nc(Br)n2CCCSc1nc2ccccc2o1	10µM	-	-	?	-	-
O=C(c1csnn1)N1CCC2(CCCN(c3ccccn3)C2)CC1	-	?	-	-	-	-
Cc1ccccc1NC(=O)c1c(O)c2cccc3c2n(c1=O)CC3	-	-	2.27e-08M	-	-	2.49e-08M
CC(C)CC(=O)Nc1ccc2oc(-c3ccncc3)nc2c1	-	13µM	3e-08M	-	-	2.2e-08M
C[C@@H](C(=O)Cc1ccc2ccccc2c1)[C@@H]1C[C@@]1(C)[C@@H](NP(=O)(c1ccccc1)c1ccccc1)c1ccccc1	-	-	.	-	-	.
CCn1c(SCC(=O)NCCOC)nc2sc3c(c2c1=O)CCCC3	-	-	-	-	-	-
CCOC(=O)c1oc2cc(O)ccc2c(=O)c1-c1csc(C)n1	-	-	-	-	-	-
CCC(CC)C(=O)NCCNC(=O)C(CC)CC	2µM	-	-	-	-	-
Cc1oc2c(CN3CCCC3)c(O)ccc2c(=O)c1-c1ccc(Cl)cc1	-	32µM	7.3e-07M	25µM	-	5.4e-07M
Cc1ccccc1C1CC(=O)NC2=C1C(=O)CCC2 (stereo not drawn)	-	31.6µM	9.1e-08M	-	-	8.18e-08M
C[C@@]12CCC(=O)C=C1C=CC1C2CC[C@]2(C)C1CC[C@@]21CCC(=O)O1 (stereo partly drawn)	.	-	.	.	-	.
O=C(Nc1cccc(F)c1)N1CC2(CCN(C(=O)c3ccncc3)CC2)C1	-	-	-	-	-	-
CC(C)NC(=O)N1CCC2(CC1)CCN(S(C)(=O)=O)CC2	-	-	-	-	-	-
CCN(Cc1cc2cccc(C)c2[nH]c1=O)C(=O)c1ccccc1OC	?	-	1.4e-08M	-	-	1.3e-08M
CCOc1ccccc1-c1nc(-c2ccc(NC(=O)Cc3ccc(OC)cc3)cc2)no1	?	?	-	-	-	-
Cc1oc2c(CN3CCOCC3)c(O)ccc2c(=O)c1-c1ccc(Br)cc1	-	?	2.5e-07M	-	-	2e-07M
CC1CCCO1 (stereo not drawn)	-	-	.	-	-	.
CCc1ccc2[nH]c(=O)c(CN(CCCN3CCOCC3)C(=O)Nc3ccc(F)cc3)cc2c1	?	25.1µM	1.03e-08M	-	-	1.11e-08M
COc1ccc(Br)cc1/C=c1\sc2nc(-c3ccco3)nn2c1=O	-	6.3µM	-	20µM	-	-
COC(=O)N1CCC2(CCCN(Cc3ccccc3)C2)CC1	-	-	-	-	-	-
Clc1ccccc1CSc1nnc(-c2cccnc2)n1Cc1ccco1	-	-	6.7e-08M	-	-	6.3e-08M
CCOC(=O)C1(O)Oc2cc(OC)cc(OC)c2C(=O)C1c1ccccc1 (stereo not drawn)	.	-	.	.	-	.
COC(=O)c1cn(CC(=O)N2CCCCCC2)c2ccccc12	-	-	-	-	-	-
NCCC[C@@H](CC(=O)N[C@@H]1CCNC[C@H]1C(=O)N[C@H](CC(=O)N[C@@H](CCC(=O)O)CC(=O)O)Cc1ccccc1)NC(=O)C[C@H](CO)NC(=O)[C@@H]1CCCC[C@H]1N	-	.	.	-	.	.
SMILES	CRE-bla Fsk	HSD17B inhib	A350 fluor	HADH2 inhib	AID923	4MU fluor
CC(C)(C)N=C1NC(=NC(C)(C)C)c2ccccc21	-	-	8.31e-08M	-	-	6.74e-08M
CCCc1nc2oc3c(NCCN(C)C)ncnc3c2c2c1CCCC2	?	?	-	-	-	-
C[C@H](c1ccccc1)N1C(=O)[C@H]2[C@@H]3[C@H](O)[C@H](O)CC(=O)[C@H]3CC[C@H]2C1=O	.	-[11.4 µM]	.	-[11.4 µM]	-[11.5 µM]	.
CCOC(=O)c1cnc(-n2nc(C)cc2C)nc1N(CC)CC	?	-	1.5e-08M	-	-	1.2e-08M
COCC(=O)N1CCC2(CC1)CN(C(c1ccccc1)c1ccccc1)C2	-	-	-	-	-	-
NC(=O)C1CCN(c2ncnc3c(-c4ccccc4)nsc23)CC1	-	-	7.53e-08M	-	-	5.59e-08M
Cn1c(=O)[nH]c(=O)c2c1nc(Br)n2CCOc1ccccc1	3.2µM	-	?	-	-	-
COc1ncnc2c1NC(=O)CS2	?	-	-	-	-	-
CC1CCC/C(=C\Nc2ccccc2C(=O)O)C1=O (stereo not drawn)	-	31.6µM	1.87e-08M	?	-	1.63e-08M

Screening results deposited in PubChem BioAssay by National Center for Advancing Translational Sciences (NCATS).
